The record followed here is PubChem BioAssay AID1531 (NMMLSC, 2009).

Hit rate of the full screen: of about 290,000 compounds, about 3,300 (1.1%) were called active. For the sample, actives were picked, then their nearest neighbours and some compounds at random. Unmarked numbers belong to inactive results. Cut-off read from the data, not from the text of the source: active = binding response below about 67% or above about 130%; inconclusive = no clear call, values can overlap the other calls; inactive = in between.

This test has as its target Mitogen-activated protein kinase kinase kinase 2 (Homo sapiens) (UniProt Q9Y2U5). Kind of test: wildtype MEKK2 PB1-MEK5 interaction, increase or decrease – biochemical, multiplex bead flow cytometry, Alexa488-MEK5, primary screen (AID 1531). The note with it: Alexa488-MEK5 binding to MEKK2 WT, at 10 µM, actives lie on both sides. (In flow cytometry, cells or beads pass a laser one at a time.)
Take `CCc1ccccc1NC(=O)c1ccc2snnc2c1`: the binding response (% of control) was 100%.
For `CCN(CC)CCn1cnc2c1c(=O)[nH]c(=O)n2Cc1ccccc1` the value was 104%.
The result for `COc1ccc(C2CC(c3cccs3)=NN2c2ccccc2)cc1` (stereo not drawn) reads 81%.
For `C#CCOCCOCCOCCNc1nc(N2CCN(C(=O)[C@H](CCC(=O)O)n3cc(C(N)CO)nn3)CC2)nc(N2CCN(C(=O)[C@H](Cc3ccc(O)cc3)n3cc(C(N)[C@H](C)CC)nn3)CC2)n1` (stereo partly drawn) the value was 108%.
On to `Cc1cn(COC/C=C/c2ccccc2)c(=O)[nH]c1=O`, for which the binding response (% of control) was -7% [inhibitor] (active).
Take `O=C(Nc1c2c(nn1-c1cccc(Cl)c1)CS(=O)(=O)C2)c1cccs1`: the binding response (% of control) is 81%.
For `O=C1N[C@@H](Cc2ccccc2)C(=O)N2[C@@H]3N(S(=O)(=O)c4ccc(F)cc4)c4ccccc4[C@]3(Br)C[C@@H]12` the value was 98%.
In the case of `CC(Sc1nnc(-c2ccccc2F)n1C1CC1)C(N)=O` (stereo not drawn), the binding response (% of control) is 104%.
For `Cc1c(-c2ccccc2)cn2c1-c1ccc(C)n1CC2` the value was 55% [inhibitor] (active).
For `C=CC1=C(C(=O)O)N2C(=O)[C@@H](NC(=O)/C(=N/OCC(=O)O)c3csc(N)n3)[C@H]2SC1` the value was 98%.
For `COCCNc1cc(-c2ccccc2)nc2cc(-c3cccc(F)c3)nn12` the value was 118%.
For `O=S(=O)(c1ccccc1)c1nc(Cc2ccccc2)oc1N1CCOCC1`, the binding response (% of control) was 102%.
For `NS(=O)(=O)c1ccc(-c2ccc(/C=C3\SC(=O)NC3=O)o2)cc1` the value was 102%; for `CC(C)(C)NC(=O)Cn1cnc2cc([N+](=O)[O-])ccc2c1=O`, 88%; for `Cc1ccccc1Cn1c(=O)[nH]c2ccccc21`, 48%.
For `CCN1C(=S)N[C@@H](CCc2ccccc2)[C@H](C(=O)OC)[C@H]1C` the value was 98%; for `CCC(=C/c1sc2ccc3ccccc3c2[n+]1C)/C=C1\Sc2ccc3ccccc3c2N1C`, 9% [inhibitor] (active).
The result for `CC(NS(=O)(=O)c1ccc(Cl)cc1)C(=O)Nc1ccc2c(c1)OCCO2` (stereo not drawn) reads 97%; that for `COc1ccccc1NC(=O)c1ccc(N2CC3CC(C2)c2cccc(=O)n2C3)c(NC(=O)c2cccnc2)c1` (stereo not drawn), 105%; that for `C=CCNc1nc(N)c([N+](=O)[O-])c(NC2CCCCC2)n1`, 100%.
In the case of `CC(NS(=O)(=O)c1ccc(Br)cc1)C(=O)NCC1CCCO1` (stereo not drawn), the binding response (% of control) is 100%.
Turning to `CCCCOc1ccc(C(=O)NN2CCN(C)CC2)cc1`, the binding response (% of control) is 99%.
For `O=C(O)C(c1ccccc1)N1C(=O)/C(=C\c2ccc(-c3cccc(Cl)c3)o2)SC1=S` (stereo not drawn), the binding response (% of control) is 85%.
For `COc1ccccc1C(C)NC(=O)Cc1ccsc1` (stereo not drawn) the value was 104%; for `Cn1c(C(=O)NCCCN2CCCCC2)cc2sccc21`, 138% (active); for `C#CCOCCOCCOCCNc1nc(N2CCN(C(=O)[C@H](CCC(=O)O)n3cc(C(N)CO)nn3)CC2)nc(N2CCN(C(=O)[C@H](CCCCN)n3cc(C(N)CC(C)C)nn3)CC2)n1` (stereo partly drawn), 69%.
For `COc1cc(CC(=O)N2CCC(n3nccc3NC(=O)C3CC3)CC2)cc(OC)c1OC` the value was 103%; for `COc1ccccc1CCNS(=O)(=O)c1cc2c3c(c1)C(C)C(=O)N3CCC2` (stereo not drawn), 85%.
In the case of `COc1ccc(NC(=O)C/C(C)=N/NC(=O)c2cnccn2)cc1Cl`, the binding response (% of control) was 96%.
For `O=C(CN1CCN(S(=O)(=O)c2cc(Cl)ccc2Cl)CC1)c1ccc(O)c(O)c1` the value was 97%; for `CC1CN(C(=O)CCC(=O)NC2CCN(Cc3ccccc3)CC2)c2ccccc2O1` (stereo not drawn), 107%; for `CCC1CCCCN1CCCNC(=O)c1cc2c(Cl)nc3ccccc3c2s1` (stereo not drawn), 173% (active).
Regarding `N#C[C@]1(S(=O)(=O)c2ccccc2)C[C@@H]2ON=C(c3cccc(Br)c3)[C@@H]2C1`, the binding response (% of control) was 91%.
Turning to `O=C(CN1CCCCCC1)Nc1ccc(S(=O)(=O)N2CCCCC2)cc1`, the binding response (% of control) was 100%.
For `O=C(Nc1cccc(Br)c1)c1ccc2snnc2c1` the value was 97%; for `COc1cccc(OCC(=O)NNC(=O)c2cnccn2)c1`, 2% [inhibitor] (active); for `CC(C)C(C)NC(=O)COc1ncnc2ccccc12` (stereo not drawn), 105%.
As to `CCOC(=O)c1cc2c(ccn2C)n1CC(=O)N1CCC(C)CC1`, the binding response (% of control) is 110%.
For `CN(C)c1nc(Nc2ccc(Cl)c(Cl)c2)nc(N(C)C)n1` the value was 98%; for `COc1ccc(CCNC(=O)C2CCCN(S(=O)(=O)c3ccc(OC)cc3)C2)cc1` (stereo not drawn), 94%; for `CCOC(=O)C1CCN(C(=O)COc2cccc3ccccc23)CC1`, 97%.
The result for `COc1ccccc1CNS(=O)(=O)c1c(C)[nH]c(C)c1C(=O)N1CCCCC1` reads 101%; that for `CN(C)CCCNC(=O)/C=C/c1ccc(OCc2c(F)cccc2Cl)cc1`, 170% (active).
The result for `COc1ccccc1NC(=O)CN(c1ccccc1OC)S(=O)(=O)c1ccccc1` reads 99%; that for `CCCCN1C(N)=NC[C@@H]1Cc1ccccc1`, 100%.
For `C=C1CCN([C@@H](Cc2ccccc2)C(=O)N2CCOCC2)S(=O)(=O)c2ccccc21`, the binding response (% of control) is 107%.
For `CC(=O)c1cccc(NC(=O)CN2C(=O)c3cccnc3Oc3ccc(Cl)cc32)c1`, the binding response (% of control) was 68% [inhibitor] (active).
On to `COCCCNC(=O)/C=C/c1ccc(OCc2c(F)cccc2Cl)cc1`, for which the binding response (% of control) was 106%.
